Screening data as filed in PubChem BioAssay.
This is a sample that favours compounds with a hit; in the whole collection about 6.8% have one here.
NS3h inh CB = HCV NS3 helicase inhibitors, primary screen, biochemical, fluorescence polarization, ChemBridge library | Hepatitis C virus NS3 helicase | NS3h Cy5-dT15 DNA binding | hit rate 1.6% among 16,000 | AID 687043, 2013 | inhibition, % at 100 µM;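 active = inhibition above the average over every tested compound plus 3 SD, cut at about 40% in these data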
Cy5 interf NS3h = Cy5 fluorescence quenchers or enhancers, artefact control for HCV NS3 helicase inhibitor project, biochemical, ChemBridge library, Cy5 readout | Cy5-dT15 DNA with NS3h, fluorescence interference; actives lie on both sides; signal over control mean, under 1 quenches | fluorescence interference ratio at 100 µM | hit rate 6% among 16,000 | AID 720488, 2013;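 active = compound fluorescence over control fluorescence at most 0.8, a quencher, or at least a set upper limit, an enhancer; inactive = ratio between 0.8 and the set upper limit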
Numbers without * were called inactive.

SMILES	NS3h inh CB	Cy5 interf NS3h
O=C(O)CSCc1cccc([N+](=O)[O-])c1	5.0	0.702*
O=C(c1ccccc1)N1CCN=C1c1ccccc1	-7.5	0.878
NC1=NC(=O)/C(=C/c2cccc(Oc3ccccc3)c2)S1	-0.6	0.974
COc1cc(C(=O)O)c(-n2c(C)ccc2C)cc1OC	29.0	1.36*
Cc1cc(Cl)ccc1OCC(=O)Nc1ccc(Br)cn1	11.5	0.763*
Cn1c(/C=C/c2ccc([N+](=O)[O-])cc2)nc2ccccc2c1=O	-8.2	1.01
C=CCNC(=O)CN(c1ccccc1OC)S(=O)(=O)c1ccccc1	7.2	1.03
O=c1c2ccccc2nc2ccc3nnnn3n12	-12.7	0.733*
Cc1ccc(C(=O)Nc2ccccc2)cc1[N+](=O)[O-]	9.6	0.625*
CC1CCN(C(=O)c2ccc(I)cc2)CC1	5.2	0.99
COc1cc(/C=C2\C(=O)NC(=O)N(c3ccc(Cl)cc3)C2=O)cc(I)c1OC	10.0	1.14
O=C(Nc1ccccc1C(=O)Nc1ccccn1)c1ccc([N+](=O)[O-])cc1	-45.0	0.746*
O=C(NOC(=O)c1ccccc1I)c1ccc(Cl)cc1	8.8	0.947
Cc1c(Br)c(C(F)(F)F)nn1CC(=O)Nc1cc(C(F)(F)F)ccc1Cl	0.0	1.04
COc1ccc(C(=O)c2ccccc2)c(OC)c1	-6.5	0.909
CN1C(=O)/C(=C2\SC(=S)N(C3CCS(=O)(=O)C3)C2=O)c2ccccc21 (centres undefined)	7.0	1.01
O=C(c1cc(Cl)ccc1Cl)N1CCN(c2ccccc2)CC1	5.0	0.611*
Cc1ccc(N2C(=O)/C(=C/c3ccccc3)SC2=S)cc1C	20.4	0.908
Fc1cnc(Nc2ccccc2)nc1Nc1ccccc1	22.3	1.06
Cc1ccc(/C=C(\C#N)c2nc3ccccc3s2)cc1	2.7	0.859
O=C(O)/C=C/C(=O)Nc1ccc(S(=O)(=O)N2CCCCCC2)cc1	9.9	0.775*
CCOC(=O)c1ccc(N2NC(=O)/C(=C/c3cc(OC)c(O)c(OC)c3)C2=O)cc1	14.5	0.958
O=C(Nc1ccc(S(=O)(=O)N2CCCCC2)cc1)c1ccc(F)cc1	8.6	0.915
Cn1ccnc1SCC(=O)c1ccc(Br)cc1	12.3	0.773*
CC(C)(C)NC(=O)c1nn2c(C(F)(F)F)cc(-c3ccccc3)nc2c1Br	5.9	0.636*
SMILES	NS3h inh CB	Cy5 interf NS3h
COc1ccc(N(CC(O)CN(Cc2ccccc2)Cc2ccccc2)S(=O)(=O)c2ccc(C)cc2)cc1 (centres undefined)	9.9	0.958
COC(=O)c1ccccc1NS(=O)(=O)c1ccc(NC(C)=O)cc1	-7.3	1.02
COc1cc2nc(-c3ccc(Oc4cccc(-c5nc6cc(OC)c(OC)cc6c(=O)o5)c4)cc3)oc(=O)c2cc1OC	19.9	1.19
CCOc1cccc(-c2nc3cc(C)ccc3o2)c1	-0.3	1.06
COc1cc([N+](=O)[O-])ccc1-c1ccc(/C=C2\C(=O)NC(=S)N(c3ccc(Cl)cc3)C2=O)o1	17.0	0.995
O=C(c1nn2c(c1Br)NC(c1cccs1)CC2C(F)(F)F)N1CCOCC1 (centres undefined)	4.7	1.06
CCC(C(=O)Nc1ccc(C)cc1)c1ccccc1 (centres undefined)	6.3	1.26*
C(=Nc1ccc2c(c1)OCCOCCOc1cc(N=Cc3ccccc3)ccc1OCCOCCO2)c1ccccc1	3.2	1.04
COc1ccc(N2C(=O)/C(=C\c3cc(C)n(-c4ccccc4)c3C)SC2=S)cc1	11.8	1.19
O=C1NC(=S)N(c2ccccc2)C(=O)/C1=C/c1ccc(-c2cccc(Cl)c2Cl)o1	12.8	0.961
C=CCN(CC=C)C(=O)C(C)Oc1ccccc1 (centres undefined)	-11.5	1.04
O=C(Nc1ccc(S(=O)(=O)NC(=O)C2CCCCC2)cc1)c1cccc(Br)c1	-1.5	0.587*
O=C(Nc1ccc2oc(-c3cccnc3)nc2c1)c1cccc(OCc2ccccc2)c1	-17.1	0.953
O=[N+]([O-])c1ccc(N2CCN(S(=O)(=O)c3ccc(Cl)cc3)CC2)cc1N1CCOCC1	16.1	0.951
O=[N+]([O-])c1ccc2c(c1)ONC(c1ccc(Cl)cc1)=N2	22.2	0.669*
CCOC(=O)c1sc(NN=C(C#N)C#N)c(C(=O)OCC)c1C	-1.5	0.562*
O=C(CCN1C(=O)c2ccccc2C1=O)Nc1ccccc1C(=O)N1CCOCC1	9.2	0.981
Cc1ccc(N2C(=O)/C(=C/c3ccc(OCc4cccc(C(=O)O)c4)cc3)C(=O)NC2=S)cc1	28.3	1.13
CS(=O)(=O)N1CCN(C(=O)c2ccccc2F)CC1	7.7	0.696*
CCOC(=O)C1=NN(c2ccccc2)C(=O)C1OC(C)=O (centres undefined)	3.6	1.03
CC(=O)Nc1ccccc1NC(=O)c1ccc(Br)cc1	9.1	1.22*
O=C1NC(=S)S/C1=C\c1ccc(C(=O)O)cc1	13.9	0.97
O=C1c2c(Cl)c(Cl)c(Cl)c(Cl)c2C(=O)N1c1ncccn1	3.1	0.649*
O=C(O)c1cccc(NC(=O)c2cccc(N3C(=O)c4ccc(C(=O)Nc5cccc(C(=O)O)c5)cc4C3=O)c2)c1	32.1	0.989
CCOC(=O)c1ccc(N2NC(=O)/C(=C/c3cccc(OC)c3O)C2=O)cc1	-2.4	0.846
SMILES	NS3h inh CB	Cy5 interf NS3h
CCOC(=O)N(Cc1ccccc1)C(C(=O)O)C(C(=O)O)N(Cc1ccccc1)C(=O)OCC (centres undefined)	0.3	0.965
COc1ccc(C2CC(C(F)(F)F)n3nc(C(=O)N4CCN(c5ccc(F)cc5)CC4)c(Cl)c3N2)cc1OC (centres undefined)	0.9	0.98
O=C1NN(c2ccccc2)C(=O)/C1=C/c1cc([N+](=O)[O-])c(Cl)cc1Cl	38.6	0.893
COc1ccc(/C=N\n2cnnc2)cc1COc1ccc(NC(C)=O)cc1	22.1	1.07
Cc1nc(-c2ccccc2)c2c(=O)cc[nH]c2n1	-1.3	1.01
O=C1C(Cl)=CC(=NS(=O)(=O)c2ccccc2)C=C1Br	31.9	0.66*
O=C(Nc1ccc(S(=O)(=O)N2CCCCCC2)cc1)c1ccc(F)cc1	1.7	0.86
CCc1cc(/C(O)=C/c2nc3ccccc3n2C)c(O)cc1OC(=O)C(C)(C)C	11.5	0.937
O=C(c1ccc(Cl)c(Cl)c1)N1CCN(c2ccc([N+](=O)[O-])c(N3CCOCC3)c2)CC1	22.2	0.647*
CCN(CC)c1ccc(NC(=O)CCN2C(=O)c3ccccc3C2=O)cc1	2.2	0.601*
COc1ccc(C2NC(c3ccc(OC)cc3)C(c3ccccc3)C(=O)C2c2ccccc2)cc1 (centres undefined)	18.0	0.716*
CCOC(=O)C1=C(C)N=c2s/c(=C/c3ccco3)c(=O)n2C1c1cccs1 (centres undefined)	8.7	1.01
CN(C)c1ccc(NC(=O)c2ccc(Cl)c([N+](=O)[O-])c2)cc1	43.8*	0.317*
Cc1cc(/C=C2\C(=O)NC(=S)N(c3cccc(Cl)c3)C2=O)c(C)n1-c1cccnc1	3.2	1.07
O=C(O)CCCN1C(=O)C(=O)C(=C(O)c2ccc(Cl)cc2)C1c1ccccc1 (centres undefined)	31.4	1.11
O=C(Nc1ccc(Nc2ccccc2)cc1)c1ccc([N+](=O)[O-])cc1	17.2	0.947
O=C(N(c1cccc(C(F)(F)F)c1)C1C=CS(=O)(=O)C1)C(Cl)(Cl)Cl (centres undefined)	7.4	0.968
Cc1cccc(OCC(=O)Nc2ccc3c(c2)OCO3)c1C	12.6	0.948
CCOc1ccc(S(=O)(=O)N(CC(=O)NC)c2ccc(C)cc2)cc1	-0.3	1.24*
CCc1ccccc1NC(=O)/C=C/c1ccc(OC)c(Br)c1	24.5	0.981
O=C(O)C(Cc1ccccc1)N1C(=O)/C(=C/C(Cl)=C/c2ccc([N+](=O)[O-])cc2)SC1=S (centres undefined)	-1.9	0.782*
COC(=O)c1ccc(-c2ccc(/C=C3/SC(=S)N(C)C3=O)o2)cc1	-7.2	0.875
CCOC(=O)CC(O)(c1ccccc1)C(F)(F)C(F)F (centres undefined)	7.7	0.749*
